# In PubChem BioAssay AID687014 (The Scripps Research Institute Molecular Screening Center, 2013):
# Out of some 370,000 compounds screened, about 6,800 (1.8%) were called active. This excerpt belongs to a sample that is enriched for actives. A number with no mark means an inactive call.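 The calls were made as follows: active = activation above a cutoff set at the mean of all screened compounds plus 3 SD (cut at about 10% in these data); inactive = the rest.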
# Tested on: Nuclear hormone receptor DAF-12 (Heterodera glycines), GAL4 fusion
# Experiment: H. glycines DAF-12 receptor agonists, primary screen, cell-based, luminescence, HEK293, GAL4 fusion, UAS-luciferase (AID 687014);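 also: 0% = DMSO wells and 100% = sodium butyrate wells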
# Conditions: HEK293 GAL4-hgDAF12 UAS-luciferase reporter, agonist luminescence; at 6.8 µM; stronger effect = higher value; normalized to butyrate control
row,Compound,activation
1,CC(C)c1cccc(-c2csc(C(O)c3ccccc3)n2)c1 (configuration not stated),5.67%
2,O=C(c1ccccc1)c1ccc(-c2ccccc2C(=O)NC2CCCCN(Cc3ccc(Cl)cc3)C2=O)cc1 (configuration not stated),3.48%
3,O=C(Nc1nc2ccc(Cl)cc2s1)c1cc(-c2ccc(Cl)cc2)nc2ccccc12,-1.16%
4,Nc1ccc(-c2nnc(-c3ccccc3)o2)cc1,10.4% (active)
5,CC(=O)N1Cc2cc(C(=O)NCc3cccc(F)c3)nc(-c3cccc(C4=CCCC4)c3)c2[C@H]1CCO,-1.83%
6,Cc1ccc(NC(=O)c2oc(=O)c3ccccc3c2-c2ccccc2)c(C)c1,2.59%
7,Nc1[nH]c(C(=O)c2ccccc2)c(-c2ccncc2)c1C(=O)NCc1cccc2ccccc12,-0.47%
8,O=C(NCc1cccs1)C1CCCN(S(=O)(=O)c2ccc([N+](=O)[O-])cc2)C1 (configuration not stated),-1.45%
9,C[N+](C)(C)CCNC(=O)c1c[nH]c2ccccc12,0.11%
10,O=C(CCS(=O)(=O)c1cccc2nsnc12)N1CCN(c2ccccc2F)CC1,0.1%
11,Cc1c(C(C)c2ccccc2O)[nH]c2ccccc12 (configuration not stated),2.99%
12,O=C(c1cnn2ccccc12)N1CCc2ccccc21,16.5% (active)
13,Cc1nc2ccccc2n1C(=O)N1CCOCC1,1.42%
14,CC(C)(C)C(=O)c1cnc(Nc2ccccc2)s1,15.3% (active)
15,CC(C)CNc1cccc2c1S(=O)(=O)N(Cc1cn(Cc3ccccc3C(F)(F)F)nn1)Cc1ccccc1O2,-3.87%
16,CCCCn1c(N)c(N(CC(C)C)C(=O)CSc2ccc([N+](=O)[O-])cc2)c(=O)[nH]c1=O,2.08%
17,Cc1ccc2nc(-c3ccc(Br)cc3)cn2c1,-6.8%
18,O=C(O)c1ccc(N=NN2CCOCC2)cc1,10.6% (active)
19,O=Cc1cn(CCOc2ccc(F)cc2)c2ccccc12,-2.45%
20,CCCCn1nc(C(=O)N2CCc3ccccc32)c2ccccc2c1=O,-0.16%
21,COc1ccc(OC)c(CNC(=O)c2cc(=O)[nH]c3ccc(S(=O)(=O)N4CCCC4)cc23)c1,5.76%
22,C/C(=N\NC(=O)OC(C)(C)C)c1ccc[nH]1,13.9% (active)
23,C#CCCN([C@H](C(=O)OC)C(C)C)S(=O)(=O)c1ccc(F)cc1Br,2.22%

row,Compound,activation
1,O=C(CN(C(=O)c1csnn1)c1cccc(Cl)c1)NC1CCCC1,-1.27%
2,COc1ccc(C2COC(=O)C2=N)c(NC(=O)c2ccccc2)c1 (configuration not stated),4.88%
3,Clc1ccc(-n2c(SC/C=C/c3ccccc3)nnc2-c2ccco2)cc1,-0.13%
4,COc1ccc(S(=O)(=O)N(C)C)cc1NC(=O)CSc1ncccn1,1.65%
5,O=Cc1ccc(OCc2cn3ccccc3n2)cc1,12.9% (active)
6,N#CCSc1nc2ccc(N3CCOCC3)cc2c(=O)n1CCc1ccccc1,-1.34%
7,COc1ccc(NC(=O)COC(=O)c2ccncc2)c(OC)c1,-1.12%
8,Cc1cnc(NC(=O)Cn2cnc3c2c(=O)n(C)c(=O)n3C)s1,-0.21%
9,Cn1c(=NC(=O)C2CC2)sc2cc(F)cc(F)c21,14% (active)
10,CCOC(=O)C1(Cc2ccccc2)CCN(Cc2cn(C(C)=O)c3ccccc23)CC1,1.22%
11,CN1CCCCC(NC(=O)C(C)(C)C)C1=O (configuration not stated),-0.75%
12,O=C(NCc1ccco1)C1CCCN(S(=O)(=O)c2ccc(Cl)s2)C1 (configuration not stated),2.01%
13,CC(C)(C)c1ccc(CSc2nnc(-c3cccs3)o2)cc1,5.74%
14,COC(=O)C1CN(Cc2ccc(F)cc2)CCS(=O)(=O)N1Cc1ccc(Cl)cc1 (configuration not stated),-1.05%
15,CC(CO)N1CCS(=O)(=O)CC1 (configuration not stated),0.38%
16,O=C(CNC(=O)c1ccccc1)OC(C(=O)Nc1cc([N+](=O)[O-])ccc1F)c1ccccc1 (configuration not stated),6.44%
17,CCOC(=O)[C@]12CCCC3=C1N(CCC3)C(=O)[C@@H](CC(=O)NCc1cccs1)C2,1.07%
18,O=C(NCc1ccccc1)[C@H]1CCCN1C(=O)[C@H]1CCCN1C(=O)N1CCOCC1,-0.79%
19,O=C(NC1CCCCN(Cc2ccc(Cl)cc2)C1=O)c1ccc(Br)cc1 (configuration not stated),-3.05%
20,Cc1cc(C)cc(NC(=O)NC2CCCCCCC2)c1,5.46%
21,O=C(CSc1cccc[n+]1[O-])NCCCc1ccccc1,1.17%
22,Cc1cc(NCCc2c[nH]c3ccccc23)ccc1Oc1cccnc1,-6.96%
23,Cc1cccc(NC(=O)Cc2ccc(Br)cc2)n1,3%

row,Compound,activation
1,Cc1ccc(Cn2cc(CN3[C@@H](CC(C)C)COc4ccc(Cl)cc4S3(=O)=O)nn2)cc1,0.41%
2,COC(=O)c1sc(NC(=O)c2ccc(OC)cc2OC)nc1C,19.3% (active)
3,Cc1ccc(C(=O)Nc2ncccc2C)cc1S(=O)(=O)N1CCOCC1,1.72%
4,O=C(COc1ccc(S(=O)(=O)N2CCCC2)cc1[N+](=O)[O-])N1CCCCC1,-0.16%
5,CC(=O)Oc1ccc(C)cc1N1C(=O)c2ccc(C(=O)O)cc2C1=O,-2.04%
6,Cc1ccc(NC(=O)c2cc3ccccc3o2)cc1,15.2% (active)
7,O=C(c1ccc(Cl)cc1)n1cnc2ccccc21,0.03%
8,O=C(OC12CCCN(C1)/C(=C/c1ccccc1)C2)c1ccco1 (configuration not stated),-2.49%
9,COc1ccc2nc(SCc3ccccc3)nc(C)c2c1,16.3% (active)
10,Cc1sc2nc(SCC(=O)c3ccc(O)c(O)c3)n(Cc3ccco3)c(=O)c2c1C,-0.58%
11,CCCCN1CCN(C(=O)c2ccc3c(c2)NC(=O)C(C)(C)O3)CC1,1.81%
12,COc1ccc(NC(=O)CC2COc3ccccc3O2)c(OC)c1 (configuration not stated),1.72%
13,O=C(CCS(=O)(=O)Cc1ccccc1F)NCCCN1CCCCC1,0.82%
14,c1ccc(-c2ccc3c(c2)NC(C2Nc4cc(-c5ccccc5)ccc4O2)O3)cc1 (configuration not stated),-0.29%
15,CCC1(C)COC(c2ccc(OC)c(OC)c2)OC1 (configuration not stated),-1.37%
16,Cc1cccc(NC(=O)Nc2ccc3c(c2)OCO3)n1,14.2% (active)
17,O=C(CCc1ccccc1)Nc1ccc(NC(=O)C2CC2)nc1,-1.22%
18,Cc1ccccc1NC(=O)C1CCN(c2ncccn2)CC1,2.53%
19,Cc1cccc(CN2CCC(n3nccc3NC(=O)c3ccccc3C)CC2)n1,-0.95%
20,C[C@H](O)[C@@H]1C(=O)N2CCc3c([nH]c4c(-c5ccc6c(c5)OCO6)cccc34)[C@@H]2C[C@@H]1N(C)C(=O)c1ccco1,2.82%
21,CCOc1ccc(-n2c(SCC(=O)Nc3cc(C)c(NC(=O)c4ccccc4)cc3OC)nnc2-c2cccc(Cl)c2)cc1,-2.83%
22,COc1ccc(-c2cc3ncccc3cn2)cc1,14.3% (active)
23,CN1[C@H](Cc2ccccc2)COc2cccc(N3CCSCC3)c2S1(=O)=O,4.83%

row,Compound,activation
1,C/C(=N\NC(=S)NC1CCCCC1)c1ccc(C)o1,3.96%
2,Cc1ccc(NC(=O)c2oc3ccccc3c2C)c([N+](=O)[O-])c1,0.32%
3,Cc1ccc(S(=O)(=O)N(C)c2ccc(OCC(=O)OCC(=O)N(CC#N)c3ccccc3)cc2)cc1,-0.04%
4,O=C(Nc1ccccc1)Nc1nnc(COc2ccccc2F)s1,-2.63%
5,N#Cc1ccc(N2Cc3ccccc3/C2=N/C(=O)Nc2ccc(Cl)cc2)cc1,2%
6,Oc1ccc(-n2nnnc2SCc2c(F)cccc2Cl)cc1,0.63%
7,Fc1ccc2cnc(-c3ccccc3)cc2c1,15.4% (active)
8,COC(=O)c1cc(S(=O)(=O)N2CCN(C(=O)C3CCCO3)CC2)cn1C (configuration not stated),-0.48%
9,COc1ccc(NC(=O)CN(Cc2ccccc2)S(C)(=O)=O)cc1OC,0.79%
10,COc1cccc(C(=O)Nc2ccc3nc4n(c(=O)c3c2)CCCCC4)c1,4.15%
11,O=C(O)c1cccc(N=NN2CCCCCC2)c1,12.7% (active)
12,Cc1ccc(C(=O)C(=S)N2CCOCC2)cc1,3.06%
13,CC(NC(=O)COC(=O)c1ccc2ccccc2n1)c1ccccc1 (configuration not stated),5.11%
14,CC1CCN(Cc2nc(-c3ccc(Cl)cc3)no2)CC1,0.37%
15,COc1ccc(NC(=O)N2CCC(Cc3ccccc3)CC2)cc1,1.2%
16,COc1ccccc1C(=O)N1O[C@]23C=C[C@]14C[C@@H](O)CC[C@]4(C)C2CC[C@]1(C)[C@@H]([C@H](C)/C=C/[C@H](C)C(C)C)CC[C@H]13 (some centres not stated),-1.48%
17,COc1ccc(-c2csc(-c3cccs3)n2)cc1OC,14.5% (active)
18,O=C(Nc1ccc2ccccc2c1[N+](=O)[O-])c1ccccc1,15.2% (active)
19,O=C(NCCC1=CCCCC1)c1ccc(-n2cncn2)cc1,11.6% (active)
20,COc1cc(CN2CCNC(=O)C2CC(=O)NCCc2ncccc2C)cc(OC)c1 (configuration not stated),-1.06%
21,COc1ccc(Cn2cc(CN3[C@@H](CC(C)C)COc4cc(Br)ccc4S3(=O)=O)nn2)cc1,2.35%
22,COC(=O)C1CN(CCc2ccccc2)CCS(=O)(=O)N1Cc1ccc(F)cc1 (configuration not stated),2.5%
23,O=C(COC(=O)c1ccc(F)cc1)NCCCc1ccccc1,-2.09%
